Hit rate of the full screen: of about 150,000 compounds, about 540 (0.36%) showed an effect of 50% or more. The full list was thinned out, with strong results kept by preference.

For the experiment, the system named is Plasmodium falciparum. As to the kind of experiment: Primary screen in NF54 nanoGlo assay, in single point, at 2uM, 72h; a lower Z score goes with more inhibition. The experiment is classed as functional, Erythrocyte. Particulars: timepoint 72 hour.
Take `O=C(NC[C@@H](CN1CCCC1)C1CC1)c1ccnn1CC(F)(F)F`: the % Inhibition (commonly the drop in the measured response relative to a control, in per cent) is -1% and the Z score came out at 0.12.
The like results for `C[C@@H](CS(C)(=O)=O)N(C)c1ncnc2cccc(F)c12` were, in that order, 6% and -1.06.
The like results for `C[C@H]1CCCN(CCNC(=O)c2ccc(-c3ccc4c(=O)[nH]ccc4c3)cc2)C1` were, in that order, 67% and -11.64.
The like results for `CN1CCC(N2CCC(CN(CCCn3cccn3)Cc3ccncc3)CC2)CC1` were, in that order, -6% and 0.97.
On to `Cc1ccc2[nH]c3c(c2c1)CCCC3NC1CC2CCC1O2` (centres undefined), for which the “% Inhibition” value is reported as -7% and the Z score is recorded as 1.25.
The like results for `Cn1ncc(C(F)(F)F)c1CN[C@H]1CCCc2c1[nH]c1ccc(Cl)cc21` were, in that order, -15% and 2.6.
The like results for `Clc1ccc2[nH]c3c(c2c1)CCCC3NC1CCN(C2CCOC2)CC1` (centres undefined) were, in that order, 83% and -16.55.
The like results for `CN1CCC[C@@H](CNc2ccnc3ccncc23)[C@@H]1c1ccnn1C` were, in that order, 10% and -1.79.
As to `COCCN1CCC(Nc2ncnc3c(C)cccc23)CC1`, the “% Inhibition” value was 4% and the Z score is on record as -0.91.
`COCCCN1CCC(Nc2ncnc3cc(C)c(C)cc23)CC1`: the “% Inhibition” value came out at 96% and the Z score was -16.62.
The like results for `COCCN1CCC(Nc2nccnc2NC2CCN(CCOC)CC2)CC1` were, in that order, 1% and -0.15.
With `COc1ccc(Nc2ncc(CN(C)CCn3ccnc3)s2)cc1`, the “% Inhibition” value was determined as 1% and the Z score is given as -0.26.
The like results for `COCCN1CC[C@H](CNC2CCN(c3ncc4ccc(F)cc4n3)CC2)C1` were, in that order, 58% and -10.01.
The like results for `CCc1cc(Nc2ccc(N3CCOCC3)nc2)nc(-c2ccncc2)n1` were, in that order, 56% and -9.65.
The like results for `CCc1cc(NC2CCN(CC(F)F)CC2)nc(-c2ccncc2)n1` were, in that order, 4% and -0.75.
For the molecule `CN1CCC(N2CCN(Cc3c(Cl)ccc(O)c3Cl)CC2)CC1`, the “% Inhibition” value is given as -11% and the Z score is listed as 1.6.
The like results for `NCCc1cccc(CN2CCC[C@H](CN3CCCCC3)C2)c1` were, in that order, 3% and -0.52.
The like results for `O=C(NCc1ccc(N2CCNCC2)c(F)c1)c1ccc(-c2noc(C(F)(F)F)n2)cc1` were, in that order, 67% and -11.53.
As for `O[C@H]1CCN(Cc2cccc(NCc3cn4ccnc4s3)c2)C1`, the “% Inhibition” value was determined as 52% and the Z score is on record as -7.83.
For the molecule `OC1CCN(Cc2cccc(NCc3cccc(OCCn4ccnc4)c3)c2)CC1`, the “% Inhibition” value is listed as -3% and the Z score is 0.55.
The like results for `CCNc1nc(C)cc(Nc2ccc(NC(=O)Nc3ccc(F)cc3F)cc2)n1` were, in that order, 96% and -20.77.
The like results for `CCNc1cc(C)nc(NCCNC(=O)c2cc(-n3cccn3)nc(C)n2)n1` were, in that order, -1% and 0.15.
The like results for `CCNc1cc(C)nc(NCCNC(=O)Nc2cc(F)cc(F)c2)n1` were, in that order, 79% and -17.07.
For `CN(C)Cc1ccccc1NC(=O)c1cccc2c(=O)c3ccccc3[nH]c12`, the “% Inhibition” value is -2% and the Z score was determined as 0.38.
The like results for `NS(=O)(=O)Cc1cccc(NC(=O)c2cc(F)cc3c(=O)c4cccc(F)c4[nH]c23)c1` were, in that order, -8% and 1.68.
The like results for `COc1cc2nc(NCC3(N4CCN(C)CC4)CCCC3)cc(C)c2cc1OC` were, in that order, 55% and -8.35.
In the case of `COc1cc2nc(N3CCC(CN4CCN(C)CC4)CC3)cc(C)c2cc1OC`, the “% Inhibition” value is -2% and the Z score was determined as 0.44.
As to `CC(C)CCOc1ccc2[nH]c(-c3cc(N4CCC[C@@H]4CS(C)(=O)=O)ccn3)cc2c1`, the “% Inhibition” value is recorded as 97% and the Z score is given as -20.97.
Regarding `CCOc1cc2nccc(N3C[C@H]4CN(C)C[C@H]4C3)c2cc1OCC`, the “% Inhibition” value stood at 99% and the Z score was -21.22.
The like results for `O=C1c2cccc3cccc(c23)C(=O)N1CCc1nc2ccccc2s1` were, in that order, -1% and 0.09.
The like results for `COCC(O)CN1CCC(NC2CCCNc3ccccc32)CC1` (centres undefined) were, in that order, -7% and 1.28.
The like results for `O=C(c1cc(-c2ccccc2)[nH]n1)N1CCC(c2nc3cc(C(F)(F)F)ccc3s2)CC1` were, in that order, 3% and -0.4.
Regarding `CCN1CCC[C@H](Nc2cccc(-n3ccnc3)n2)C1`, the “% Inhibition” value came out at 46% and the Z score is -6.91.
`O[C@@H]1CCCCC[C@H]1Nc1cccc(-n2ccnc2)n1`: the “% Inhibition” value was -11% and the Z score is recorded as 1.62.
`O[C@H]1CCN(Cc2ccccc2CNc2cccc(-n3ccnc3)n2)C1`: the “% Inhibition” value was found to be 94% and the Z score is -14.28.
The like results for `CCn1nc(C(C)C)cc1C(=O)Nc1ccc(CC(=O)NC2CC2)cc1` were, in that order, 3% and -0.75.
Consider `Cc1cc(=O)[nH]c(-n2nc(C)cc2NC(=O)C(=O)N2CCC[C@H](C)C2)n1`, for which the “% Inhibition” value turned out to be 4% and the Z score was -0.54.
The like results for `Cc1cc(=O)[nH]c(-n2nc(C)cc2NC(=O)[C@H](C)n2nc3c(cc2=O)CCC3)n1` were, in that order, -7% and 1.4.
On to `COC(=O)c1cn(CCNc2ccnc3cc(Cl)ccc23)cc2c(O)nnc1-2`, for which the “% Inhibition” value turned out to be 97% and the Z score is listed as -19.19.
The like results for `Nc1cc(N2CCC(c3nc4cc(F)ccc4[nH]3)CC2)nc(N2CCOCC2)n1` were, in that order, 52% and -10.32.
The like results for `Nc1cc(N2CCC(N3CCc4ccccc4C3)CC2)nc(N2CCOCC2)n1` were, in that order, 5% and -0.91.
The like results for `Cc1cc(NC[C@H](O)COc2ccc(F)cc2)nc2ccccc12` were, in that order, 68% and -11.87.
For the molecule `Cn1nnc(C(=O)N2CCCCC23CCCCCC3)n1`, the “% Inhibition” value is recorded as 64% and the Z score is -13.81.
The like results for `CCN1C[C@H](Nc2nc(C)nc3sccc23)[C@@H](OC)C1` were, in that order, 99% and -21.25.
The like results for `COc1ccc(C(O)CNC2CCc3ccc(F)cc32)cc1` (centres undefined) were, in that order, 0% and 0.04.
As to `CN(C)C1CCN(CCN[C@H]2CCc3ccc(F)cc32)CC1`, the “% Inhibition” value was 87% and the Z score is -15.32.
With `Cc1cnccc1NCCNc1nc(C(C)(C)C)nc2c1cnn2C`, the “% Inhibition” value is reported as 20% and the Z score was -3.05.
Turning to `Cc1cc(=O)n(CCN2CCN(C(=O)c3ccc[nH]3)CC2)c(=O)[nH]1`, the “% Inhibition” value was -9% and the Z score was 1.92.
The like results for `COc1ccc2cc(-c3cc(N)ccn3)[nH]c2c1` were, in that order, 54% and -11.7.
The like results for `NC(=O)[C@H]1CCCN(CCCNc2cc(C(F)(F)F)nc(N3CCCC3)n2)C1` were, in that order, -5% and 0.88.
For `Cc1cc(NCCCN2CCC(C(=O)O)CC2)nc2ccccc12`, the “% Inhibition” value is reported as -15% and the Z score was 2.33.
The like results for `COc1ccc2c(C)cc(NCCCN3CCC[C@H](C(N)=O)C3)nc2c1` were, in that order, 57% and -8.7.

The values above are taken from ChEMBL document CHEMBL5308541, “MAIP: An Open-Source Tool to Enrich High-Throughput Screening Output and Identify Novel, Druglike Molecules with Antimalarial Activity” (ACS Med Chem Lett, 2023).
